# Data from PubChem BioAssay (NCI).
# About 83,000 compounds went through this panel and 20% of them were active in at least one assay; those are over-represented in the sample as a whole.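 Single-dose data. Exposure time 48 hours. Values below 10 considered active.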 Activity calls are given as the source filed them.
# System: SK-MEL-28 melanoma
# Experiment: NCI-60 one-dose screen, 48 h (100 = growth as untreated, 0 = no growth, -100 = all killed)
# Settings: 10 µM unless noted
row,SMILES,growth
1,CCCNC(=O)Oc1ccc(/C(=C(/C)Cc2ccc(OC)cc2)c2ccc(OCCCN(C)C)cc2)cc1,94.1% (inactive)
2,C/C(=N\NC(=O)c1ccccc1O)c1cccc(/C(C)=N/NC(=O)c2ccccc2O)n1,52.2% (inactive)
3,COCCn1c(-c2csc(-c3cn(C)c4ccc(OC)cc34)n2)cc2cccnc21,85.1% (inactive)
4,Cn1c(=O)c2[nH]c(N/N=C/c3ccccc3Br)nc2n(C)c1=O,107% (inactive)
5,O=C(Nc1nn(-c2ccc(Cl)cc2Cl)nc1-c1ccccc1)c1ccccc1,104% (inactive)
6,C=C1C(=O)O[C@H]2[C@H]1CC/C(COC(=O)NCc1ccc(Cn3c(=O)sn(CCI)c3=O)cc1)=C\CC[C@@]1(C)O[C@@H]21,55.5% (inactive)
7,Brc1c2c(c(Br)c3ccccc13)CCCC2,101% (inactive)
8,CS(=O)(=O)c1cccc(-c2c(-c3cccc(OS(N)(=O)=O)c3)nc3sccn23)c1,112% (inactive)
9,Oc1ccc(CCn2c(O)c(/C=C3\CN=c4ccccc4=N3)sc2=S)cc1,77.5% (inactive)
10,O=C(O)[C@@H]1c2ccccc2-c2ccccc2[C@H]1C(=O)O,102% (inactive)
11,Cn1cc(-c2csc(-c3ccc(Cl)cc3)n2)c2cccnc21,-63.9% [100 µM] (active)
12,NC(=O)c1c(NC(=O)c2ccccc2)sc2c1CCC(=O)C2,34.9% (inactive)
13,Cc1cc(Cl)ccc1Nc1nc(C(F)(F)F)ccc1C(=O)N/N=C/c1ccc([N+](=O)[O-])cc1,5.64% (active)
14,N#Cc1c(NC(=O)c2ccccc2)sc2c1CCC(=O)C2,17.5% (inactive)
